Test results: PubChem BioAssay (NCI)
The panel holds about 83,000 compounds, 20% with a hit somewhere; the sample as a whole holds those more often.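 Method: cells in 96-well plates; compound added at one concentration; 48 h incubation; percent growth measured; values under 10 scored active.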 Unmarked numbers belong to inactive results. Calls of active or inactive are those of the source.

Tested on: BT-549 breast
Experiment: NCI-60 one-dose screen, 48 h (100 = growth as untreated, 0 = no growth, -100 = all killed)
Conditions: 10 µM unless noted

Compound	growth
O=C(O)c1nn(-c2ccc(Cl)cc2)nc1N1CCCC1	95.4%
COCCn1cc(-c2nc(-c3cc4cccnc4n3C)cs2)c2cc(OC)ccc21	27%
CCOc1cc(\C=N/N=C(N)/C(N)=N\N=C/c2ccc(O)c(OCC)c2)ccc1O	93.1%
CC(C)=CCC[C@](C)(O)C1CC[C@]2(C)[C@@H]1CC[C@@H]1[C@@]3(C)CC/C(=N\OCCC#N)C(C)(C)[C@@H]3CC[C@]12C (some centres undefined)	102%
CCCc1cc(CCC)n2nc(N)nc2n1	92.9%
CC(CN)[C@@H]1CC[C@]2(CO)CC[C@]3(C)[C@H](CC[C@@H]4[C@@]5(C)CCC(NCCO)C(C)(C)[C@@H]5CC[C@]43C)[C@@H]12 (some centres undefined)	64.7%
COc1cccc(C(=O)Nc2cccc(NC(=O)c3ccccn3)c2)c1	91.3%
Cc1ccc(S(=O)(=O)c2nc(-c3ccccc3)oc2S(C)=O)cc1 (centres undefined)	27.5%
O=[N+]([O-])c1ccc(Oc2cccc3c(Oc4ccc([N+](=O)[O-])cc4[N+](=O)[O-])cccc23)c([N+](=O)[O-])c1	82.4%
CC1(C)CC(=O)C2=C(C1)OC(C(=O)c1ccccc1)C2c1cccc(Oc2ccccc2)c1 (centres undefined)	40.1%
Cn1cc(-c2nc(-c3c[nH]c4c(Cl)nccc34)cs2)c2ccccc21	110%
CCCCCN(CCCCC)CC(O)c1c(Cl)ccc2ccccc12 (centres undefined)	105%
COc1cccc2cc(N(C)c3ncnc4ccccc34)ccc12	32.3%
CN1C(=O)N(C)C2C1NN=c1s/c(=C\c3ccccc3F)c(=O)n12 (centres undefined)	18.9%
C#Cc1ccc(NC(=O)Cc2ccc(/C=C/C(=O)c3nccn3C)cc2)cc1	71.2%
O=C1C2C(c3cccs3)C=C(c3ccc(Cl)cc3)N2C(=S)N1c1ccccc1 (centres undefined)	92.4%
Cc1cc2nc(C(Cl)Cl)nc(-c3ccccc3)n2n1	86.8%
O=C(NS(=O)(=O)c1ccccc1)n1cc(-c2ccncc2)c(-c2cc(O)cc(Cl)c2)n1	101%
CCOC(=O)c1cc(C(=O)c2cc(OC)cc(OC)c2)n2ncccc12	18.4%
CC1=C2[C@@H](CC1)[C@]1(C)O[C@@](C(C)C)(C[C@H]1OC(=O)CO)[C@H]2OC(=O)CCCc1ccccc1	53.3%
O=C1/C(=C/c2cccc(Br)c2)COc2ccc(O)c(O)c21	-19.2% (active)
Nc1nc(N)c2c(n1)NC(c1cccc(Nc3ccnc4cc(C(F)(F)F)ccc34)c1)CC(c1ccc(Cl)cc1)=N2 (centres undefined)	114%
COc1ccc2c(c1)c(-c1nc(-c3cn(C)c4ccncc34)cs1)cn2C	91.2%
Cc1[nH]c(C(=O)Nc2ccc(C(N)=O)cc2OC(C)C)c(Cl)c1Cl	95.4%
COc1cc2nc3cc([N+](=O)[O-])ccc3c(NCCCNCCO)c2cc1OC	-73.4% (active)
CC1OC(C(=O)N2CCN(CCO)CC2)CC1COC1CCCCC1 (centres undefined)	90.2% [50 µM]
CC(C)(C)CC(C)(C)Nc1c(-c2c(O)c3ccccc3oc2=O)nc2sccn12	111%
O=C1NCCS(=O)(=O)/C1=C\C=C\c1cccc(C(F)(F)F)c1	20.2%
COC(=O)c1cc(-c2ccc(OC)c(OC)c2)[nH]c1N/N=C/c1c(Cl)cccc1Cl	37.7%
Oc1cccc(-c2nc(-c3n[nH]c(=S)n3-c3ccccc3)cc3c2[nH]c2ccccc23)c1	-15.9% (active)

Tested on: MDA-MB-435 melanoma
Experiment: as above
Conditions: 10 µM unless noted

Compound	growth
Cc1c(C(=O)C(SC(=S)N2CCOCC2)SC(=S)N2CCOCC2)nnn1-c1ccc([N+](=O)[O-])cc1	105%
CC(=O)Cc1nsc(NC(=O)c2cc(-c3cc(Cl)ccc3Cl)oc2C)n1	101%
COc1cc2ncnc(Nc3ccc(S(=O)(=O)Nc4cc(C)on4)cc3)c2cc1OCCCN1CCOCC1	106%
O=C(c1ccc(F)cc1)C1CCN(CCn2c(=O)[nH]c3ccccc3c2=O)CC1	104%
C=CCNc1ccc2c3c(cccc13)C(=O)N(CC=C)C2=O	109%
COC(CCP(=O)(c1ccccc1)c1ccccc1)(C(=O)c1ccccc1)c1ccccc1 (centres undefined)	71.4%
COc1cc2c(c(OC)c1OC)C(=O)CC(c1cccc(C(=O)Nc3ccc(Br)cc3)c1)O2 (centres undefined)	30.3%
COc1cc(-c2ccc(-c3ccc(C(=N)N)s3)s2)cc(OC)c1OC	-34.8% (active)
[2H]C([2H])([2H])Oc1ccc(/C=C/C(=O)/C=C(/C=C/c2ccc(OC([2H])([2H])[2H])c(OC([2H])([2H])[2H])c2OC([2H])([2H])[2H])OB(F)F)c(OC([2H])([2H])[2H])c1OC([2H])([2H])[2H]	26.7%
O=C(O)c1nn(-c2ccc(Cl)cc2)nc1N1CCCC1	100%
COCCn1cc(-c2nc(-c3cc4cccnc4n3C)cs2)c2cc(OC)ccc21	89.6%
CCOc1cc(\C=N/N=C(N)/C(N)=N\N=C/c2ccc(O)c(OCC)c2)ccc1O	98.7%
CC(C)=CCC[C@](C)(O)C1CC[C@]2(C)[C@@H]1CC[C@@H]1[C@@]3(C)CC/C(=N\OCCC#N)C(C)(C)[C@@H]3CC[C@]12C (some centres undefined)	87.7%
CCCc1cc(CCC)n2nc(N)nc2n1	110%
CC(CN)[C@@H]1CC[C@]2(CO)CC[C@]3(C)[C@H](CC[C@@H]4[C@@]5(C)CCC(NCCO)C(C)(C)[C@@H]5CC[C@]43C)[C@@H]12 (some centres undefined)	31%
COc1cccc(C(=O)Nc2cccc(NC(=O)c3ccccn3)c2)c1	93.2%
Cc1ccc(S(=O)(=O)c2nc(-c3ccccc3)oc2S(C)=O)cc1 (centres undefined)	37%
O=[N+]([O-])c1ccc(Oc2cccc3c(Oc4ccc([N+](=O)[O-])cc4[N+](=O)[O-])cccc23)c([N+](=O)[O-])c1	106%
CC1(C)CC(=O)C2=C(C1)OC(C(=O)c1ccccc1)C2c1cccc(Oc2ccccc2)c1 (centres undefined)	44.5%
Cn1cc(-c2nc(-c3c[nH]c4c(Cl)nccc34)cs2)c2ccccc21	96.4%

Compound	growth
CCCCCN(CCCCC)CC(O)c1c(Cl)ccc2ccccc12 (centres undefined)	84.2%
COc1cccc2cc(N(C)c3ncnc4ccccc34)ccc12	16.6%
CN1C(=O)N(C)C2C1NN=c1s/c(=C\c3ccccc3F)c(=O)n12 (centres undefined)	-40.2% (active)
C#Cc1ccc(NC(=O)Cc2ccc(/C=C/C(=O)c3nccn3C)cc2)cc1	83.6%
O=C1C2C(c3cccs3)C=C(c3ccc(Cl)cc3)N2C(=S)N1c1ccccc1 (centres undefined)	110%
Cc1cc2nc(C(Cl)Cl)nc(-c3ccccc3)n2n1	68.9%
O=C(NS(=O)(=O)c1ccccc1)n1cc(-c2ccncc2)c(-c2cc(O)cc(Cl)c2)n1	66.6%
CCOC(=O)c1cc(C(=O)c2cc(OC)cc(OC)c2)n2ncccc12	1.18% (active)
CC1=C2[C@@H](CC1)[C@]1(C)O[C@@](C(C)C)(C[C@H]1OC(=O)CO)[C@H]2OC(=O)CCCc1ccccc1	78.7%
O=C1/C(=C/c2cccc(Br)c2)COc2ccc(O)c(O)c21	-34.7% (active)
Nc1nc(N)c2c(n1)NC(c1cccc(Nc3ccnc4cc(C(F)(F)F)ccc34)c1)CC(c1ccc(Cl)cc1)=N2 (centres undefined)	-24.8% (active)
COc1ccc2c(c1)c(-c1nc(-c3cn(C)c4ccncc34)cs1)cn2C	-90% (active)
Cc1[nH]c(C(=O)Nc2ccc(C(N)=O)cc2OC(C)C)c(Cl)c1Cl	105%
COc1cc2nc3cc([N+](=O)[O-])ccc3c(NCCCNCCO)c2cc1OC	-100% (active)
CC1OC(C(=O)N2CCN(CCO)CC2)CC1COC1CCCCC1 (centres undefined)	103% [50 µM]
CC(C)(C)CC(C)(C)Nc1c(-c2c(O)c3ccccc3oc2=O)nc2sccn12	104%
O=C1NCCS(=O)(=O)/C1=C\C=C\c1cccc(C(F)(F)F)c1	18.2%
COC(=O)c1cc(-c2ccc(OC)c(OC)c2)[nH]c1N/N=C/c1c(Cl)cccc1Cl	-18.3% (active)
Oc1cccc(-c2nc(-c3n[nH]c(=S)n3-c3ccccc3)cc3c2[nH]c2ccccc23)c1	3.44% (active)
